Screening results from PubChem.
GPR151 ag: activators of human GPR151, primary screen, cell-based, PathHunter beta-arrestin, luminescence; G-protein coupled receptor 151 (Homo sapiens), Q8TDV0; PathHunter beta-arrestin GPR151 cells; activation, % at 11.2 µM; 650,000 tested, 1% active; AID 1508602, 2020; in the data active means activation above about 4.9%;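 further: 0% = median of compound wells and 100% = cells with positive control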
TEAD-YAP inh: TEAD-YAP interaction inhibition, primary screen, TEAD-YAP interaction inhibitor project, luminescence, HEK-TIYL cells; TEAD-Gal4/YAP UAS-luciferase luminescence; inhibition, % at 9.12 µM; 640,000 tested, 1.4% active; in the data active means inhibition above about 32%;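 further: 0% = median of test compound wells and 100% = reference inhibitor wells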
MITF inh: MITF inhibitors, primary screen, biochemical, AlphaScreen, human; Microphthalmia-associated transcription factor (Homo sapiens), O75030; AlphaScreen MITF homodimerization, bead proximity signal; inhibition, % at 2.6 µM; 650,000 tested, 0.91% active; AID 1259374, 2018; in the data active means inhibition above about 50%;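 further: 0% = vehicle wells with protein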
Target sequence (O75030 whole entry, looked up): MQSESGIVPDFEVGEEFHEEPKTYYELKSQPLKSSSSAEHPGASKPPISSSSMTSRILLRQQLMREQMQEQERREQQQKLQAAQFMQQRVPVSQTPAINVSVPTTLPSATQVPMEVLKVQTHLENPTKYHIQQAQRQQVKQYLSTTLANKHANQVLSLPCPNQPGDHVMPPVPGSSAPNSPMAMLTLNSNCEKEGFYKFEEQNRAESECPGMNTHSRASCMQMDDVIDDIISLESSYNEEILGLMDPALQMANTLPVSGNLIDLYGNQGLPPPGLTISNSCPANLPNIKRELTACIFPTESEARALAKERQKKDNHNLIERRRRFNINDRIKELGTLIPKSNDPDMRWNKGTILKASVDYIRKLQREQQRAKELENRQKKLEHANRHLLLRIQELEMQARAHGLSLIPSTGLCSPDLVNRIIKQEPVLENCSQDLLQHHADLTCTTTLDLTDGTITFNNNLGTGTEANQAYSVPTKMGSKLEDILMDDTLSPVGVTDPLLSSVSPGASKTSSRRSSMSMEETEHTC
FBW7 activator: FBW7 E3 ligase activators, primary screen, biochemical, AlphaScreen, human. AID 1259310, 2017. normalized activity (activation), % at 26.1 µM. F-box/WD repeat-containing protein 7 (Homo sapiens), Q969H0. 650,000 tested, 0.13% active. AlphaScreen FBW7–phospho-cyclin E peptide binding, activator screen; in the data active means normalized activity above about 1.9%;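 further: purified mutant Fbw7 with reduced substrate affinity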
Active calls of the source: *; ! = not confirmed by another sample. An excerpt weighted towards active compounds, which were near 3.4% of everything screened.

SMILES	GPR151 ag	TEAD-YAP inh	MITF inh	FBW7 activator
Cc1cc2c(c(=O)[nH]1)C(=O)O/C2=C\c1cccc(I)c1	0	-5	-8	0
COCC(C)NC(=O)c1cc(-c2cccc(OC)c2)on1 (stereo not drawn)	-1	-42	-19	1.9*
CCCOC(=O)c1cccc(NC(=O)COc2ccc(C)cc2Br)c1	-1	92*	-5	1
CCOc1ccccc1-c1cc(C(=O)N/N=C(/C)c2ccc(OC)c(OC)c2)[nH]n1	1	40*	9	0
O=c1c2sccc2nc(SCc2nc3ccccc3[nH]2)n1-c1ccc(Br)cc1	-3	-5	15	0
Oc1ccc2nc(-c3ccccc3)oc2c1	-6	70*	5	1
c1cncc(CCNc2ccc3ncc(-c4cc5ccccc5s4)n3n2)c1	0	73*	14	0
CCCN1C=C(C(=O)OC)C(c2cccc(Oc3ccccc3)c2)C(C(=O)OC)=C1	-1	-4	-20	2.1*
Cc1cc(C)c(C)c(OCCn2ccnc2)c1	-1	-10	13	2
O=C(Cn1ccc(=NCc2ccccc2)cc1)c1cccc([N+](=O)[O-])c1	0	33*	-32	0
CC1=C(C(=O)Nc2ccc(F)cc2)C(c2ccsc2)C2=C(CC(C)(C)CC2=O)N1 (stereo not drawn)	1	-7	-15	0
CCOC(=O)c1sc2ncnc(Nc3cccc(C)c3)c2c1C	-1	1	8	0
Cc1ccc(C(=O)N2CCC(Nc3cccc4cncc(C)c34)C2)cc1F (stereo not drawn)	2	-2	-12	0
Oc1c(C(c2ccc(Cl)cc2)N2CCCCC2)ccc2cccnc12 (stereo not drawn)	-1	71*	3	-2
COc1ccc2c(c1)C(=O)NC2CC(=O)NC1(c2ccccc2OC)CCCC1 (stereo not drawn)	1	49*	9	0
Cn1c(=O)n(CCCl)c2ccccc21	0	-4	11	0
CCc1ccc(NC(=O)CSc2nnc(-c3ccc(N)cc3)n2C)cc1	0	-6	7	0
CCN1CCN(CCCNC(=O)c2ccc3nc(N4CCCCC4)sc3c2)CC1	1	-43	10	0
Nc1ncnc(N/N=C/c2ccc(C3=CCCC3)s2)c1[N+](=O)[O-]	-8	60*	22	-1
COc1ccc(-c2nc3ccccc3c(=O)n2OC(=O)c2ccc(C(C)(C)C)cc2)cc1OC	-2	-14	-3	0
Cc1ncc([N+](=O)[O-])n1S(=O)(=O)c1cccc2ccccc12	0	5	0	2.3*
COc1ccc(-c2nsc3c(N4CCCCC4)ncnc23)cc1	-1	83*	-12	0
O=C(CSc1nc2ccc(NC(=O)c3ccccc3Cl)cc2s1)Nc1cccc([N+](=O)[O-])c1	0	32*	10	0
CCCC(=O)Nc1ccc(Nc2nc(C)cc(N3CCOCC3)n2)cc1	1	24	2	0
c1cc(Nc2nc(NC3CC3)c3ncn(-c4ccsc4)c3n2)ncn1	0	-25	7	7.4*
SMILES	GPR151 ag	TEAD-YAP inh	MITF inh	FBW7 activator
O=C(COc1ccccc1)Nc1ccc2nn(-c3ccccc3)nc2c1	0	-11	-2	0
Cc1nc(SCc2ccc(CSc3n[nH]c(C)n3)cc2)n[nH]1	-7	83*	6	0
COc1ccc(NC(=O)CCN2C(=O)c3ccccc3S2(=O)=O)cc1	-1	-7	4	0
O=S(=O)(c1ccccc1)N1CCC(N2CCCCCC2)CC1	2	1	28	0
COc1ccc(CC2(CCC(=O)NC(C)Cc3cccnc3)CCC(=O)N2)c2ccccc12 (stereo not drawn)	0	-1	10	0
COc1cccc(-c2nc(COC(=O)c3[nH]c(C)c(C(C)=O)c3C)cs2)c1	1	44*	10	0
CCOC(=O)C(NC(=O)c1ccccc1)(Nc1sc2c(c1C#N)CCCCCC2)C(F)(F)F (stereo not drawn)	0	-3	12	0
Fc1ccccc1CSc1nnnn1-c1ccccc1F	-1	-13	21	2.3*
COc1ccc(NC(=O)c2cc(-c3ccncc3)nc3ccccc23)cc1	0	40*	-2	0
CN(C)c1ccc(/C=N/NC(=O)c2[nH]ncc2Br)cc1	-8	32*	-2	0
CS(=O)(=O)N(CC(=O)Nc1ccc(C(N)=O)cc1)c1ccc(Br)cc1	0	-6	-7	0
COc1ccc(N(CC(=O)NCCC(C)C)C(=O)c2snc(C(N)=O)c2N)c(OC)c1	0	-9	-2	1
COc1cc2ccccc2cc1C(=O)Nc1ccc(Cl)c(-c2nc3ccccc3[nH]2)c1	-1	0	12	0
CCOc1ccccc1N=CC1=C(O)CC(c2ccccc2)CC1=O (stereo not drawn)	1	5	3	2.0*!
O=C(Cc1ccc(N2CCC(NCCn3ccnc3)CC2)cc1)N1CCCC1	0	-9	1	0
CCC(C)NC(=O)c1ccc2c(=O)n(C3CCCC3)c(=O)[nH]c2c1 (stereo not drawn)	0	-2	-12	0
CCN1CCN(c2ccc(NC(=O)COc3cccc(C)c3C)cc2)CC1	-2	0	8	0
Cc1oc(-c2ccc(Cl)cc2)nc1CN1CCCC(C(=O)NCCN2CCCC2)C1 (stereo not drawn)	1	-8	6	0
Cc1ccccc1-c1nc2cc(NC(=O)c3cc([N+](=O)[O-])ccc3Cl)ccc2o1	0	33*	-10	0
CC(C)(C)NC(=O)NC(=O)COC(=O)c1ccccc1Nc1cccc(C(F)(F)F)c1	0	1	-13	0
COc1ccc(NC(=O)c2c(C)[nH]c(C(C)=O)c2C)cc1	0	-8	17	0
O=C(Nc1nnc(CCc2ccccc2)s1)c1ccc(Cl)c(Cl)c1	-1	1	-1	0
COc1ccc(C2C(C#N)=C(N)Oc3c2c(C)nn3-c2ccccc2)cc1OC (stereo not drawn)	1	-2	1	0
NC(=O)c1c(NC(=O)c2nc3ccccc3s2)sc2c1CCCCC2	-2	62*	15	0
Cc1ccc2nc(=S)n(C(=O)c3ccccc3F)n2c1	-1	62*	2	0
SMILES	GPR151 ag	TEAD-YAP inh	MITF inh	FBW7 activator
Cc1ccc(C(=O)/C=C/Nc2cccc(O)c2)cc1	0	92*	-2	0
COc1ccc(C(=O)N/N=C(\C)CC(=O)Nc2cccc3c2CCCC3)cc1OC	-1	32*	9	0
Cc1cc(C(=O)N2CCCC(C(=O)Nc3cccc(-c4ccc(F)cc4)c3)C2)n(C)n1 (stereo not drawn)	2	45*	17	0
CC(C)n1cnc2c(NC3CCN(Cc4ccccc4)CC3)nc(Nc3cnccn3)nc21	2	76*	12	0
Cc1cccc(N(C)c2ccnc3c(-c4cccc(CO)c4)cnn23)c1	0	76*	-4	0
CCC(=O)Nc1nc(C)c(-c2csc(Nc3ccc(OC)cc3)n2)s1	-1	33*	11	0
